PubChem BioAssay AID1508600 (Functional Genomics Laboratory (NCATS/FGL), 2020)
Hit rate of the full screen: of about 53,000 sequences, about 3,700 (7%) were called active. This excerpt belongs to a sample that is enriched for actives. Unmarked numbers belong to inactive results.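 How the source made its calls: active means gene knockdowns whose robust z-score for IL-1 alpha signal is at least 2 or at most -2, so actives lie on both sides; inactive means the rest.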

Experiment: Components of the Cytosolic LPS Sensing Pathway: Gene Identification via Genome-wide siRNA Screen;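 further: robust z of the log signal after scaling to non-targeting control siRNA wells of the plate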
Details: RAW264.7 macrophages, IL-1a HTRF, actives lie on both sides, screened at 100 nM (by protocol), cells primed 5 h with Pam3CSK4 first
Summary of the method: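 Knockdown: 100 nM siRNA, 48h, RAW264.7. Stimulation: Pam3CSK4 5 h, then LipidA via TransIT-TKO 24 h. Output: supernatant IL-1a HTRF, negative-control-normalized, log robust z-score; viability by CellTiter-Glo.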

Compared with GCAACGCAACAGCAUUCCUTT against Psmg1, GGAUAUGCUGAGGUGGUGGTT against Cpsf7 is lower in z-score: 1.34 for the first, -1.07 for the second.

First: GGUGUACAUGGACAUCAAGTT against Ppie
Second: GGUCUUUGAGUUAAACCAUTT against Cdc7
The z-score of the first is higher: 0.0171 for the first, -0.0476 for the second.

Compared with CCUGAGCUAGAAUCUCAGATT against Zmat2, CCCUUUCAACCAUUAAGCUTT against Kcns2 is lower in z-score: 0.715 for the first, 0.243 for the second.

Compared with GGAUGGGUCAAUGUUCUACTT against V1rb6, CCAUGUGUAAAGGGAGAAATT against Nxph2 is higher in z-score: 0.232 for the first, 0.893 for the second.

First: CCAGUUGUGUGAAUUAUGUTT against Psmd2
Second: CCUACCGUUACCUAAGUGATT against Kcnj5
The z-score of the first is lower: -2 for the first, -1.15 for the second.

First: GCAAUGAGUAUUCAUGCAATT against Sec61a2
Second: CCUUCAGUGCUGUAGUGUATT against Rasl10b
The z-score of the first is lower: -1.86 for the first, 0.37 for the second.

Going from GGAGUCCUAGAACACACAGTT against Snap29 to GGAAUAUUAUGGGUAUCGATT against Cacna1s, the z-score rises from -1.79 to 0.952.

Going from GGUGGACUCUGUUUAAAAATT against Mtnr1a to GGUCUGUGAAAUGAAAAAUTT against Brix1, the z-score falls from 0.971 to -0.473.

First: CGGGUAUCAUCGAUUAUGGTT against Tnfaip6
Second: GGAGUGCAGUACAAAGGACTT against Ahsa1
The z-score of the first is lower: -0.356 for the first, 0.872 for the second.

Going from GCCCAGCUCAAAUCUCCAUTT against Defb41 to GGACUUUUCAUUUGAAGCATT against Gar1, the z-score falls from 1.05 to 1.03.

Compared with GGAGUUUGUAGCUGACAUCTT against Dcaf15, CCUGGACAAGCUAUACCUUTT against Cdc45 is higher in z-score: -1.02 for the first, 0.952 for the second.

First: GGCAUUGUAACCCUUGUAATT against Zscan26
Second: CGACUGGAUACCAAAUUACTT against Mtrex
The z-score of the first is higher: -0.684 for the first, -1.21 for the second.

First: GGAUCAUGAGAAUAUCAUCTT against P4hb
Second: GGGCCUCCUGUAAACAUCCTT against D630039A03Rik
The z-score of the first is lower: 0.816 for the first, 0.884 for the second.

First: AUAAGAUGUUGCUCGGAACTT against Olfr1193
Second: GCCAGUGUUAUCCAGGACUTT against Cggbp1
The z-score of the first is lower: 1.26 for the first, 1.35 for the second.

Going from GCAACUCAACCUCAACCAUTT against Lrrc8e to GGUGAAAUUGCUCAGAUAATT against Narf, the z-score rises from -0.597 to 0.387.

Compared with AACCAUGAUGCUUACGUUUTT against S100a10, CCACAUACAUUUCACAGGGTT against Kdf1 is lower in z-score: 0.285 for the first, -0.806 for the second.

Going from GGAGUGUGUGCUUUUAAAATT against Rabggta to GGCAGAAGUGGAAAAACAATT against Tmco1, the z-score falls from 0.248 to -0.417.

Going from GAACCCUCAUGAGGGUUACTT against C1ql1 to GCCAGUAUGCUGUAUGGCUTT against Bcas3, the z-score falls from 0.177 to -0.712.

Compared with GCUACCUCUUGCAUGGGAGTT against Bivm, GGCCUGUAUUCUGCUCUGUTT against Olfr341 is higher in z-score: -0.0737 for the first, 0.0576 for the second.

Going from GGCUGCUUAGCUUUAAUGGTT against Ccdc177 to GGUUCUAGGCAGUUUGAUATT against Tlnrd1, the z-score rises from -0.674 to 1.64.

Going from GCCAAUUAAUGAUUGCUUUTT against Zfp322a to CGCCAGCAGAACUCAAAUATT against Gm11992, the z-score falls from 0.945 to 0.623.

Compared with GAUGAUUGACGACAUGGAATT against Rgs9bp, GGAUGAUGUGAUGAAGAUCTT against Fgfr4 is lower in z-score: 0.656 for the first, -0.0955 for the second.

Going from GGUUAAAUGCCCGCCAACATT against Eif2ak4 to GGAUAAGGACCUCUUCUCUTT against Ubl7, the z-score falls from -0.876 to -1.41.

Compared with GGGAAUAGCAAACUUAUCUTT against Nfil3, GGGACAAAACCUUGAUGGUTT against Vmn1r200 is higher in z-score: -0.688 for the first, -0.254 for the second.

First: GGAAGUAAUCAAUUUGGUGTT against Epm2aip1
Second: GCACAUGUAUCCAUGCUUCTT against Kcnj11
The z-score of the first is higher: 1.36 for the first, -0.815 for the second.

Going from GGAAGUUCGUGGAAGGCAATT against Pck1 to GGAAGAAAACAGCGAUUUGTT against Ppp1r15a, the z-score falls from 0.188 to -0.447.

Going from GCAUUAUUCAUAUGUUGGUTT against Fpr-rs4 to GGAGUCUCUGAAGAAAACATT against Hus1, the z-score falls from -0.318 to -0.596.

First: CCCAAUUUGGAGCUAUCAGTT against Cwh43
Second: GGACUUCCAGAUCCAACCUTT against Robo4
The z-score of the first is lower: -0.89 for the first, -0.867 for the second.

Compared with GGAACUCUCAAGAGAGAAUTT against Dnajc14, “GGACAGAGAACAAAUGACCTT against 4931417E11Rik” is lower in z-score: 0.233 for the first, -1.91 for the second.

Going from GGCAGCAGUUAUUGUGGAUTT against Ly6a to GGAAGGACCAAAGCUUUCUTT against Olfr1123, the z-score rises from 0.693 to 0.982.

First: CCACCAAUGAUUUGAUGCATT against Gpr75
Second: GGAUUUUGAAUUAUGGGAUTT against Relch
The z-score of the first is higher: -0.0162 for the first, -0.0955 for the second.

Compared with CGAAGGGAUUGAUUUGACUTT against Kars, CGCACUUUGGCUUGUAAUUTT against Smad6 is higher in z-score: -0.324 for the first, 0.327 for the second.

First: GCUGUAAACCGAAUCAAAGTT against Khdc4
Second: CGUGAGGUUAUGAUGUAUUTT against Gm5444
The z-score of the first is higher: 0.0586 for the first, -1.3 for the second.

Going from CCAUUAUCCUGGUGUGUAUTT against Olfr1362 to GGCGAUACUUGGAAAAAUCTT against Nln, the z-score falls from -0.0735 to -0.508.

Going from GCCCGUCCUGUUUGGAUUATT against Wdr53 to “GGACCUUGAGAUAUCUUUUTT against D130020L05Rik”, the z-score falls from 0.501 to -0.361.

Compared with GGACAGAGGACAAGCAGAATT against Ghrl, CCUAAUUUGAUCCUUCGAATT against Zfp672 is lower in z-score: -0.532 for the first, -0.947 for the second.

Compared with GAACGACAACCCGAUAAUGTT against Ttc9c, GGAUUUAAUGGUAAAUCACTT against Relch is higher in z-score: -0.141 for the first, 0.034 for the second.

Compared with GGAAGGUCAAAGUCCUUUATT against Pitpnm2, GGCUUCAAGCUAUUCAUGATT against Dgkb is higher in z-score: -0.685 for the first, 0.126 for the second.

Compared with GGGAUUGAGGGAGAUUUUCTT against Tedc2, GUGCUUCUGAUCUCCUACATT against Olfr223 is higher in z-score: -0.206 for the first, 1 for the second.

Compared with “CCAAUCCAAUGAAUGUUUCTT against A330070K13Rik”, GCUGAAAGUAUUCAUGUAATT against Sec13 is higher in z-score: -1.75 for the first, -1.6 for the second.

First: GGCCAUCUCUUCUACUGUATT against Glt28d2
Second: GCUUUCUGGGUAACAUAGGTT against Ubqln3
The z-score of the first is higher: 0.0935 for the first, -1.46 for the second.

Going from GGGACCUUGAUCAAAACCUTT against Gp5 to GGAAAUGACAAGUAUGAAGTT against Gria4, the z-score falls from -0.215 to -1.33.

Going from GUACCCAAAAUGUUGAUGATT against Olfr979 to GCGGCUCCAUCAGAAAAUGTT against Htatip2, the z-score falls from 0.794 to 0.526.

Sequence GGAAAUCCAUGAGAAGGUGTT against Ctbp2 has a z-score of 0.732.

With CCACCAGAAUCCUAACACATT against Nucb2 the z-score was 2.55 (active).
For GGACUUACAUGGAAUUUUATT against Eftud2, the z-score was -2.07 (active).
For GCCUUUCUCGCUACUUAGUTT against Cltc, the z-score was 2.83 (active).
In the case of GGAAAUCCAACUUCUUUCATT against Ebf2, the z-score is reported as 2.7 (active).
For GGUGUCUGCGUGAAGAUCATT against Cacng8, the z-score was 2.81 (active).
With GGUGAUGUCAAGAGUUUUCTT against Hacd2 the z-score was 3.56 (active).
With CCUCGAGUGGUUGGAUAAGTT against Vps25 the z-score was -2 (active).
With GGAAUGUAUCCAGGACUUCTT against Brd4 the z-score was -2.46 (active).
In the case of GCUGAUAAACAUCAGCUACTT against Zdhhc23, the z-score is reported as 4.01 (active).
For GGGAUACUCCAAGUUCCAUTT against Muc4, the z-score was 2.85 (active).
In the case of GCGUGCUUAUGAACAUAGUTT against Spen, the z-score is reported as 2.02 (active).
With GGUGUUAAUCCAGUUCAAUTT against Bbs12 the z-score was 2.26 (active).
In the case of GGAAGAAAGAGAGGUGUGATT against Nxf2, the z-score is reported as -2.26 (active).
In the case of GGUACCCACUAGAGGAUCATT against Madd, the z-score is reported as -2.61 (active).
In the case of GCCAAAUGUGCGUCAUCUATT against Zdhhc25, the z-score is reported as -2.54 (active).
With GGAAAGGACAAGAAAAUUUTT against Strn the z-score was -2.03 (active).
For CCAGAUCGGGAAAAAGGGUTT against Tsn, the z-score was -2.04 (active).
In the case of GGUUCUUGGAUAAAUCAAGTT against Mrpl40, the z-score is reported as 2.41 (active).
For GAUAUGUGCACAAUUCUGCTT against Vmn1r201, the z-score was -2.3 (active).
With AACCAUUCAGGAGAAAGCCTT against Lce1a1 the z-score was -3.05 (active).
